PubChem BioAssay AID624040 (The Scripps Research Institute Molecular Screening Center, 2012)
“And” between values parts separate entries of the source, which are not always exact repeats. Equal values may be shown once. Among all 360,000 compounds or so, about 2,100 (0.58%) were called active. This is one part of a sample in which actives are shown more often than they occur. Values without a mark were called inactive.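 How the source made its calls: active means inhibition above a per-plate cutoff, the mean of that plate's test compounds plus 3 SD (cut at about 27% in these data); inactive means the rest.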

What follows are compounds tested against Muscarinic acetylcholine receptor M5 (Homo sapiens) (UniProt P08912) (assay: human M5 muscarinic receptor antagonists, primary screen, CHO cells, Fluo-8 calcium fluorescence (AID 624040;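 further: 0% = acetylcholine EC80 with DMSO and 100% = DMSO without agonist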)). Settings: CHO-hM5 cells, ACh EC80, at 3 µM, active compounds read high.
Muscarinic acetylcholine receptor M5 (Homo sapiens), sequence (P08912 whole entry, looked up): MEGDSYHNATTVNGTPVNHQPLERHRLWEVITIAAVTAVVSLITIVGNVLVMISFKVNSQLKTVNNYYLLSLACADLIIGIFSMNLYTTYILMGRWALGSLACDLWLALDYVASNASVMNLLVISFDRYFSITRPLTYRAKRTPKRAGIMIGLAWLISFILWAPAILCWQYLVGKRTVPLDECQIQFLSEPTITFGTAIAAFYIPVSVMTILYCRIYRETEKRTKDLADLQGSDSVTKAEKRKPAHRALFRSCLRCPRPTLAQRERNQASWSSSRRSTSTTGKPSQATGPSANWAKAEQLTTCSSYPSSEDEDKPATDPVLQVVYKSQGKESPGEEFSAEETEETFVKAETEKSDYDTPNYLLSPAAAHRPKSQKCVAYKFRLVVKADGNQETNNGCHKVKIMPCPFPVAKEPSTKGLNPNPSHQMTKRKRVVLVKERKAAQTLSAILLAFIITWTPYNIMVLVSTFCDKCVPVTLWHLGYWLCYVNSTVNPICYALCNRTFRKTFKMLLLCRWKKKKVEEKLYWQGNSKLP
With CCN1CCN(C(=O)Cn2nc(C)n3c(cc4c(OC)cccc43)c2=O)CC1 the inhibition was 2.41%. For COc1ccc2[nH]c(=O)c(CN(Cc3cccnc3)S(=O)(=O)c3ccccc3F)cc2c1, the inhibition was 27.3% (active). Cc1cc(Br)ccc1NC(=O)c1sc2ncn(CC(=O)N3CCN(c4ccccn4)CC3)c(=O)c2c1C was tested, and the inhibition was -9.8%. In the case of CC(=O)N1CCN(Cc2cc(=O)oc3cc(C)ccc23)CC1, the inhibition is reported as -1.45%. With CCOc1cc(C(C(=O)NCC2CCCO2)N(C(=O)Cn2nnc3ccccc32)c2cccc(OC)c2)ccc1O (configuration not stated) the inhibition was 31.8% (active). In the case of c1ccc(C(=NNc2nc3ccccc3s2)c2ccccn2)cc1, the inhibition is reported as 53.7% (active). O=C(CCl)Nc1ccc(Sc2ccc(NC(=O)CCl)cc2)cc1 was tested, and the inhibition was 2.24%. For CC(NC(=O)C(=O)Nc1nccs1)c1ccccc1 (configuration not stated), the inhibition was 30.9% (active). CC(Sc1sc(=S)sc1SC(C)C(=O)O)C(=O)O (configuration not stated) was tested, and the inhibition was 0.68%. For O=C(c1cc(COc2c(F)cccc2F)on1)N1CCSCC1, the inhibition was -3.86%. O=C(O)C(c1cccs1)C1(O)CCCCC1 (configuration not stated) was tested, and the inhibition was 9.55%. With O=C(OCc1nnc(-c2ccccc2)o1)c1cc(=O)[nH]c2ccccc12 the inhibition was 6.31%. CCCCN1C(N)=NC[C@@H]1CC1CCCCC1 showed an inhibition of 0.65%. Compound Cc1ccc(C(C(=O)NCc2ccco2)N(CC2CCCO2)C(=O)Cn2nnc3ccccc32)cc1 (configuration not stated) has an inhibition of -3.06%. Work on CCN(CC)CCOC(=O)c1ccc(NC(=O)CNC(=O)c2ccccc2)cc1 yielded an inhibition of 10.2%. CCN1CCN(C(=O)/C=C\C(=O)O)CC1 was tested, and the inhibition was 2.54%. Work on Cc1cc2cc(CNC(=O)c3ccc(S(=O)(=O)N4CCOCC4)cc3)ccc2[nH]1 yielded an inhibition of 13.1%. For CCCCN(CCCC)CCNC(=O)CN1C(=O)COc2ccc(S(=O)(=O)N3CCOCC3)cc21, the inhibition was -0.51%. With CCC(C(=O)NC1CCCC1)N(C(=O)c1snc(C(N)=O)c1N)c1ccc2c(c1)OCCO2 (configuration not stated) the inhibition was -5.82%. Compound Cn1cccc1C(=O)N1CCc2ccccc2C1 has an inhibition of -2.44%. Work on CCCCC(C(=O)NC(C)(C)C)N(Cc1ccccc1)C(=O)c1snc(C(N)=O)c1N (configuration not stated) yielded an inhibition of -2.14%. In the case of FC(F)Oc1ccccc1NC(=S)Nc1cccc(Cl)c1Cl, the inhibition is reported as -7.36%. Compound N#C/C=C\Oc1ccc(Cl)cc1N has an inhibition of 1.41%. With O=C(NC1=CC(=O)c2ccccc2C1=O)c1ccccc1 the inhibition was 36.2% (active). With CCN1/C(=C\c2ccc3ccccc3[n+]2CC)Sc2cc(C)ccc21 the inhibition was 48.1% (active). In the case of c1ccc(COc2ccccc2CNCc2cccnc2)cc1, the inhibition is reported as 6.7%. In the case of Cc1ccc(C(=O)NCC(c2cccs2)N(C)C)cc1S(=O)(=O)N1CCOCC1 (configuration not stated), the inhibition is reported as 4.49%. For CCC(=O)c1ccc(N2CCN(C(=O)c3cc([N+](=O)[O-])ccc3F)CC2)c(F)c1, the inhibition was 17.6%. Compound CN(C)c1ccc(NC(=S)N(CCc2ccccc2)C2CC(=O)N(c3c(Cl)cccc3Cl)C2=O)cc1 (configuration not stated) has an inhibition of -4.62%. With COc1ccc(S(=O)(=O)NCCCCOc2ccc(Cl)cc2)cc1 the inhibition was 32.2% (active). In the case of CN(C)c1ccc(/C=C2\NC(=S)N(Cc3ccccc3)C2=O)cc1, the inhibition is reported as 52.7% (active). For CSc1ccccc1OCc1cc(C(=O)N2C[C@H]3CC[C@H]2C3)no1, the inhibition was 23.9%. O=C(Nc1cccc(Cl)c1)Nc1ccccc1NS(=O)(=O)c1cccs1 was tested, and the inhibition was 30.1% (active). CC(C)C(=O)N1CCN(CCN=CC2=C(O)CC(c3ccco3)CC2=O)CC1 (configuration not stated) was tested, and the inhibition was -10.8% and 8.17%. With CN1CCC(=NNC(=O)c2ccc(N(Cc3ccc(Cl)cc3)S(C)(=O)=O)cc2)CC1 the inhibition was -3.74%. COc1cc(OC)c(OC)cc1CN1CCN(C(=O)c2cccc3ccccc23)CC1 gave an inhibition of 4.24%. O=c1[nH]c2ccccc2n1C1CCN(CCOc2ccccc2)CC1 was tested, and the inhibition was 8.05%. CC(C)CC(=O)NC(=S)NNC(=O)c1cccc([N+](=O)[O-])c1 was tested, and the inhibition was 32.7% (active). With CCc1nc2nc(C)c(NS(=O)(=O)c3ccc4c(c3)CCCC4)c(=O)n2[nH]1 the inhibition was 17.6%. COc1ccc(NC(=O)COC(=O)c2ccc(NS(=O)(=O)/C=C/c3ccccc3)cc2)cc1 was tested, and the inhibition was 14.2%. For N#C/C(=C\c1ccc(N2CCOCC2)o1)C(=O)N1CCOCC1, the inhibition was 0.08%. CC(Sc1nn(-c2ccc(Cl)cc2)c(=S)s1)C(=O)NCC1CCCO1 (configuration not stated) gave an inhibition of -4.62%. In the case of O=C(c1ccc(F)cc1)N1CCC(C(=O)N2CCN(S(=O)(=O)c3ccccc3Br)CC2)CC1, the inhibition is reported as 4.21%. With COn1c(=O)c(=O)n(OC)c2ccccc21 the inhibition was 6.69%. For Cc1cccc2cc3c(N)c(C(=O)N4CCCc5ccccc54)sc3nc12, the inhibition was 28.3% (active). Compound CCn1ncc(CNC(=O)C2(C)CC2(Br)Br)c1C (configuration not stated) has an inhibition of 4.36%. O=C(CCCN=C1NS(=O)(=O)c2ccccc21)OCC(=O)c1ccc(F)c(F)c1 gave an inhibition of 7.17%.
